Consider five compounds from PubChem BioAssay AID504895 (National Center for Advancing Translational Sciences (NCATS), 2011).

Inconclusive results are not listed. Active and inactive are the calls of the source. The call rests on the fitted dose curve; in most records, active means well fitted curve in the direction sought with a large enough effect; inconclusive means small, poorly fitted or top-dose-only effect, or another doubt; inactive means no such curve, though single readings can be large or run the other way.

Sequence of Protein phosphatase EYA2 (Homo sapiens) (O00167 whole entry, looked up): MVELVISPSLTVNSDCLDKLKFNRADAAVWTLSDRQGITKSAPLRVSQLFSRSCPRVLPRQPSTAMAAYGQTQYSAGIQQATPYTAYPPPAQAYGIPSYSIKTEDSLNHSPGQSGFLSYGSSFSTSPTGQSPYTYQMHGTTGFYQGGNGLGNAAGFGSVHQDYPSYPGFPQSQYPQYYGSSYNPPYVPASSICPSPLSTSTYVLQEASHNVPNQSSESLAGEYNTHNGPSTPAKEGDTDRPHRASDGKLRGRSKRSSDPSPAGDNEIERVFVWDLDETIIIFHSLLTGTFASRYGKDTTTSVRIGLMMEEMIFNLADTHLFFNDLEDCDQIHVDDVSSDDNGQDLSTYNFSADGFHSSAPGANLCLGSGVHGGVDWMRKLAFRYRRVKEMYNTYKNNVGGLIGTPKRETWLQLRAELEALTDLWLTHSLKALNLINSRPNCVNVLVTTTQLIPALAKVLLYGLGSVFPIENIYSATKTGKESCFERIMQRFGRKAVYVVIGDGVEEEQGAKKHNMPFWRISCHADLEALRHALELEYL

The experiment has as its target Protein phosphatase EYA2 (Homo sapiens) (UniProt O00167). The experiment can be described thus: Inhibitors of Eya2ED: Hit Confirmation in Primary Screen. Particulars: Recombinant Eya2ED, OMFP fluorescence phosphatase assay; series mostly up to 76.9 µM. An excerpt: The Eya proteins (Eya1-4) were originally identified as essential co-activators of the Six1 transcription factor. […] Knockdown of Six1 decreases cancer cell proliferation and metastases in several different cancer models. […] A fluorescence-based HTS assay has been perfomed against the Molecular Libraries Small Molecule Repository (MLSMR) and has the AID 488837 in this database. After completion of the primary screen, hits were re-ordered and tested again in the primary screen in a 12 point titration. NIH Chemical Genomics Center [NCGC] NIH Molecular Libraries Probe Centers Network [MLPCN] MLPCN Grant: DA030559-01 Assay Submitter (PI): Rui Zhao, University of Colorado, Denver
The Eya2 enzyme was kindly provided by the laboratory of Dr. Rui Zhao. The 3-O-methyl-fluorescein phosphate (OMFP) substrate and all buffer reagents were purchased from Sigma Aldrich. qHTS Assay Setup: 1. Buffer- 50 mM HEPES pH 7.5, 50 mM NaCl, 5 uM MgCl2, 0.05% BSA, 1 mM DTT. 2. OMFP Stock- 10 mM solution prepared in 100% DMSO and stored in single use aliquots at -20C. Assay Procedure- 1. Dispense 1.5 ul per well of Eya2 at 0.2 uM in black medium binding 1536 well Greiner plate 2. Transfer 23 nl of compound and control compound (EGTA) to plate 3. Incubate at ambient for 10 minutes 4. Dispense 1.5 ul per well of OMFP at 50 uM 5. Incubate at ambient for 10 minutes 6. Read on ViewLux using Excitation = 485 nm, Emission = 525 nm
As to `Cn1c(O)c(/C=N/NC(=O)c2ccncc2)c(=O)n(C)c1=S`, the result was inactive. On to `O=[N+]([O-])c1ccc(N2CCCC2)c2ccncc12`, for which the result was inactive.

As for `O=c1[nH]c(=O)n(C2CCCCC2)c(O)c1C1NCCc2ccccc21` (stereo not given), the result was inactive. For the compound `O=C(O)C1C2CCC(O2)C1C(=O)Nc1cccc(Br)c1` (stereo not given), the outcome was inactive. The same measure for `CCOC(=O)c1ccc(N=C(CC)c2c(O)n(C)c(=O)n(C)c2=O)cc1`: “inactive”.
